# According to PubChem BioAssay:
# Activity calls are given as the source filed them. Rule as the data show it, unless noted: active = nuclear beta-catenin stimulation mostly above about 4.2% (no sharp cut-off); inactive = mostly below about 10%.
# How the values were obtained:
# [1] = Wnt pathway potentiators raising nuclear beta-catenin – imaging, WNT3A-conditioned medium, mouse C2C12, NPC library, primary screen (AID 1117326); settings: stronger effect = higher value
# [2] = stimulators of insulin release from INS-1E, primary screen, cell-based, 5 mM glucose, NPC library (AID 1117329;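 active = compound raises insulin release from rat beta cells at 5 mM glucose, no numeric limit stated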); settings: rat INS-1E insulin secretion, at 10 µM, stronger effect = higher value
# [3] = growth inhibition of GSK3B-pretreated HCT116 cells – cell-based, CellTiter-Glo, 0.2 to 20 µM (AID 1117336;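 active = compounds lowering colon cancer cell viability after pretreatment blocking the GSK3B kinase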); settings: HCT116 viability after GSK3B inhibitor, at 20 µM, stronger effect = higher value
# [4] = inhibition of endothelial tube formation, primary screen, imaging, VEGF stimulated, CD31 staining, tube area, NPC library (AID 1117340;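 active = compound that reduces growth-factor-driven endothelial tube area in a mixed cell culture, no cutoff stated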); settings: VEGF-stimulated ADSC/ECFC co-culture, at 10 µM, stronger effect = higher value
# [5] = GLP1 release stimulators, primary, NCI-H716, NPC library (AID 1117341;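 active = compound raises GLP1 secretion from the human gut endocrine cells, with no numeric limit stated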); settings: NCI-H716 cells, at 10 µM, stronger effect = higher value
# [6] = HCT116 colon cancer cell growth inhibition, primary screen, CellTiter-Glo luminescence, NPC library (AID 1117342;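 active = compounds that lower survival of HCT116 colon cancer cells in the luminescence readout, no numeric limit stated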); settings: at 20 µM (top of the series)
# [7] = reduced SW480 viability measured with CellTiter-Glo, NPC library, primary (AID 1117343;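 active = compounds that lower viability of the colon cancer cells in the luminescence readout, with no numeric limit stated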); settings: CellTiter-Glo luminescence; at 20 µM (top of the series) unless noted
# [8] = NPC library primary testing for decreased DLD-1 cell viability via CellTiter-Glo (AID 1117346;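 active = compounds that lower survival of DLD-1 colon cancer cells in the luminescence readout, no cutoff given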); settings: DLD-1 viability, CellTiter-Glo luminescence; at 20 µM (top of the series)
# [9] = target: NAD(+) hydrolase SARM1 (Homo sapiens) (UniProt Q6SZW1); test: blocking NAD cleavage by SARM1 SAM-TIR – cell lysate, NAD-Glo luminescence (AID 1508614;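 active = compound whose remaining NAD level is above about 45 nM, limit read from the data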;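 also: higher remaining NAD means stronger inhibition of SARM1 NADase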); settings: SAM-TIR HEK293T lysate NADase, at 1 µM, stronger effect = higher value
# Chain of NAD(+) hydrolase SARM1 (Homo sapiens) (Q6SZW1 whole entry, looked up, the tested form may be a part): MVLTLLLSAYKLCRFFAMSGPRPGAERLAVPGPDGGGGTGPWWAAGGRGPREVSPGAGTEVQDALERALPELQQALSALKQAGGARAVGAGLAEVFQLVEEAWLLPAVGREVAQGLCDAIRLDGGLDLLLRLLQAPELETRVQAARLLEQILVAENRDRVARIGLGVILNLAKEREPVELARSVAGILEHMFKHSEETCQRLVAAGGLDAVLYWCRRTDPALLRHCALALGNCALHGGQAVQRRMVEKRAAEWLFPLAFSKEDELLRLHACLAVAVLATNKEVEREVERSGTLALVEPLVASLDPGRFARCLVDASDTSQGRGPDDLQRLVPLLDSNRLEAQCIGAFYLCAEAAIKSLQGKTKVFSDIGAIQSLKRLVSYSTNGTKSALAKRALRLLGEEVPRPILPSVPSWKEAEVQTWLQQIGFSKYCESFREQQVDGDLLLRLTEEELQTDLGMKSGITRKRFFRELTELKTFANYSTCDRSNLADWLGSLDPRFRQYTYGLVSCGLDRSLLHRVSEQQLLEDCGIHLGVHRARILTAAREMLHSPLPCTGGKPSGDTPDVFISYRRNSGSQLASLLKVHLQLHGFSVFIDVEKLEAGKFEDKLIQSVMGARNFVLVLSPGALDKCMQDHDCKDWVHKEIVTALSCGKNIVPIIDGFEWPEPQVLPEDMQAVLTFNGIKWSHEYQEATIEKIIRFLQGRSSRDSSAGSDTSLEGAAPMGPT
# [10] = target: Mitogen-activated protein kinase 7 (Homo sapiens) (UniProt Q13164); test: Gal4-ERK5 driven luciferase induction – cell-based, HTS, primary screen (AID 1508626;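 active = luciferase signal above three times the same-plate solvent-only control wells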;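 also: luciferase driven by Gal4-ERK5 fusion binding five Gal4 sites before minimal TATA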); settings: HeLa Gal4-ERK5 transactivation, 18 h, at 5 µM, stronger effect = higher value
# Chain of Mitogen-activated protein kinase 7 (Homo sapiens) (Q13164 whole entry, looked up, the tested form may be a part): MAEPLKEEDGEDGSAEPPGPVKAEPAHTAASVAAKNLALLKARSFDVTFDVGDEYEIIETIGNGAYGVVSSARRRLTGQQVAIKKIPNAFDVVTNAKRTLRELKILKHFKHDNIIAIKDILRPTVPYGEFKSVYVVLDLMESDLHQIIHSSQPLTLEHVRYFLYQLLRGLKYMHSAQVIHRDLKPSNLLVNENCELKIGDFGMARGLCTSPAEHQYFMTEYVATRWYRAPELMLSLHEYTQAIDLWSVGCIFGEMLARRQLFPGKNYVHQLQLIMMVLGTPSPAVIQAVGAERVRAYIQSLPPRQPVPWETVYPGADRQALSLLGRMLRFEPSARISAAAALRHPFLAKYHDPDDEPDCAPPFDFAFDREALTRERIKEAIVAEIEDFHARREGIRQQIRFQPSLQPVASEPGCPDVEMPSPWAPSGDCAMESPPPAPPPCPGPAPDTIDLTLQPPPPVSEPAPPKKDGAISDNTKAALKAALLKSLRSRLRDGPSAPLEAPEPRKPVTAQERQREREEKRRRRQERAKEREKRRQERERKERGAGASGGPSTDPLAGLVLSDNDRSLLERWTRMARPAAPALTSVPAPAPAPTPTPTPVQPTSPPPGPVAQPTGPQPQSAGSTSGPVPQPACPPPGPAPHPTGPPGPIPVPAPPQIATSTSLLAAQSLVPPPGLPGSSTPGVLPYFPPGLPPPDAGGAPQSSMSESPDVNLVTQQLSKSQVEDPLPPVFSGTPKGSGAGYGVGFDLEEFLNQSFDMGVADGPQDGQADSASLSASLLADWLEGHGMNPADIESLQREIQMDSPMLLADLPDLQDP
# [11] = EMT-state selective cytotoxicity in co-culture – imaging, PC-3E GFP, TEM4-18 mCherry, primary screen (AID 1345086;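 active = compounds killing one labelled cell type while sparing the other, by normalised counts and ratio limits, not self-fluorescent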;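 as to all read-outs here: cells exposed to compound for 72 h before imaging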;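 as to red/green cell ratio (normalised): normalised mesenchymal count divided by normalised epithelial count so high means epithelial killing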); settings: PC-3E GFP / TEM4-18 mCherry co-culture, imaging cell counts, at 1 µM; for red/green cell ratio (normalised): actives lie on both sides, counts scaled to control wells, 1 = unselective
# [12] = viability loss with induced miR-34 in A549 – imaging, A549 dox-inducible miR-34, nuclei and caspase counts, primary screen (AID 1347080;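 active = compounds whose cell count with miR-34 switched on is under 0.7 times the count with it off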); settings: A549 miR-34 inducible, Hoechst nuclei count, 48 h
# [13] = measured here: epithelial PC-3E GFP cell survival
# [14] = measured here: mesenchymal TEM4-18 mCherry cell survival
# [15] = stronger effect = lower value, cell number ratio, induced over uninduced
# [16] = measured here: relative caspase fold change +Dox/-Dox
# [17] = measured here: total cells with miR-34 induction, stronger effect = lower value
# [18] = measured here: total cells without miR-34 induction
smiles,measurement,setting,value
Cc1cc(CC(C)CC(C)(C)C)n(O)c(=O)c1 (centres undefined),nuclear beta-catenin stimulation,[1]; at 10 µM,43.5% (active)
same,nuclear beta-catenin stimulation,"[1]; stimulation, at 2 µM",50.6%
same,insulin secretion stimulation,[2],2.2% (inactive)
same,viability decrease,[3],94.2% (active)
same,tube area decrease,[4],107% (active)
same,GLP1 secretion stimulation,[5],-0.7% (inactive)
same,inhibition of viability,[6],67.2% (active)
same,viability decrease (inhibition),[7],95.7% (active)
same,viability decrease (inhibition),[8],91.5% (active)
same,remaining NAD,[9],10 nM (inactive)
C[C@]12CC[C@@H]3c4ccc(O)cc4CC[C@H]3[C@@H]1CC[C@@H]2OC(=O)CCC1CCCC1,nuclear beta-catenin stimulation,[1]; at 10 µM,28.4% (inactive)
same,nuclear beta-catenin stimulation,"[1]; stimulation, at 2 µM",2.5%
same,insulin secretion stimulation,[2],0.5% (inactive)
same,viability decrease,[3],-8.5% (inactive)
same,tube area decrease,[4],110% (active)
same,GLP1 secretion stimulation,[5],3.6% (inactive)
same,inhibition of viability,[6],6.73% (inactive)
same,viability decrease (inhibition),[7],27% (inactive)
same,viability decrease (inhibition),[8],-23.3% (inactive)
same,remaining NAD,[9],10 nM (inactive)
same,luciferase signal,[10],84 AU (inactive)
C=CCCCCCCCCC(=O)OC,nuclear beta-catenin stimulation,[1]; at 10 µM,2.7% (inactive)
same,nuclear beta-catenin stimulation,"[1]; stimulation, at 2 µM",2%
same,insulin secretion stimulation,[2],2.85% (inactive)
same,GLP1 secretion stimulation,[5],1.2% (inactive)
CCCn1cnc2c1c(=O)n(CCCCC(C)=O)c(=O)n2C,nuclear beta-catenin stimulation,[1]; at 10 µM,6.6% (inactive)
same,nuclear beta-catenin stimulation,"[1]; stimulation, at 2 µM",-0.2%
same,insulin secretion stimulation,[2],-1.25% (inactive)
same,viability decrease,[3],14.1% (inactive)
same,GLP1 secretion stimulation,[5],-4.5% (inactive)
same,inhibition of viability,[6],20.6% (inactive)
same,viability decrease (inhibition),[7],-2.8% (inactive)
same,viability decrease (inhibition),[8],19.6% (inactive)
same,red/green cell ratio (normalised),[11],0.84 (inactive)
same,normalised cell number,[11]; [13],1.14
same,normalised cell number,[11]; [14],0.96
same,fold change,[12]; [15],1.02 (inactive)
same,fold change,[12]; [16],0.994
same,cell count,[12]; [17],10000
same,cell count,[12]; [18],9790
N[C@H]1C(O)O[C@H](CO)[C@@H](O)[C@@H]1O (some centres undefined),nuclear beta-catenin stimulation,[1]; at 10 µM,-1% (inactive)
same,nuclear beta-catenin stimulation,"[1]; stimulation, at 2 µM",1.7%
same,insulin secretion stimulation,[2],1.4% (inactive)
same,viability decrease,[3],7.5% (inactive)
same,tube area decrease,[4],-12.1% (inactive)
same,GLP1 secretion stimulation,[5],-0.8% (inactive)
same,inhibition of viability,[6],-4.93% (inactive)
same,viability decrease (inhibition),[7],-42% (inactive)
same,viability decrease (inhibition),[8],-2.3% (inactive)
same,luciferase signal,[10],84 AU (inactive)
NC(=O)C1(N2CCCCC2)CCN(CCCN2c3ccccc3CCc3ccc(Cl)cc32)CC1,nuclear beta-catenin stimulation,[1]; at 10 µM,1.5% (inactive)
same,nuclear beta-catenin stimulation,"[1]; stimulation, at 2 µM",12.3%
same,viability decrease,[3],99.5% (active)
same,tube area decrease,[4],109% (active)
same,inhibition of viability,[6],99.4% (active)
same,viability decrease (inhibition),[7],102% (active)
same,viability decrease (inhibition),[8],102% (active)
CCCCCCCCCCCCCCCCCCOP(=O)([O-])OC1CC[N+](C)(C)CC1,nuclear beta-catenin stimulation,[1]; at 10 µM,-0.8% (inactive)
same,nuclear beta-catenin stimulation,"[1]; stimulation, at 2 µM",-1%
same,insulin secretion stimulation,[2],0.3% (inactive)
same,GLP1 secretion stimulation,[5],0.4% (inactive)
CN1CCN(C2Cc3ccccc3Sc3ccc(Cl)cc32)CC1 (centres undefined),nuclear beta-catenin stimulation,[1]; at 10 µM,5.2% (inactive)
same,nuclear beta-catenin stimulation,"[1]; stimulation, at 2 µM",-1.6%
same,insulin secretion stimulation,[2],6.6% (inactive)
same,GLP1 secretion stimulation,[5],13.2% (inactive)
same,fold change,[12]; [15],1.08 (inactive)
same,fold change,[12]; [16],0.783
same,cell count,[12]; [17],5640
same,cell count,[12]; [18],5230
CC(C)=CCCC(C)=CCCC(C)=CCCC=C(C)CCC=C(C)CCC=C(C)C,nuclear beta-catenin stimulation,[1]; at 10 µM,-0.4% (inactive)
same,nuclear beta-catenin stimulation,"[1]; stimulation, at 2 µM",1.7%
same,insulin secretion stimulation,[2],0.6% (inactive)
same,GLP1 secretion stimulation,[5],-1.9% (inactive)
Cc1cc(O)c2c(O)c3c(O)cccc3cc2c1,nuclear beta-catenin stimulation,[1]; at 10 µM,6.3% (inactive)
same,nuclear beta-catenin stimulation,"[1]; stimulation, at 2 µM",4.6%
same,viability decrease,[3],97% (active)
same,tube area decrease,[4],67.8% (active)
same,inhibition of viability,[6],90.6% (active)
same,viability decrease (inhibition),[7],95.1% (active)
same,viability decrease (inhibition),[8],95.3% (active)
CCc1cccc(N(C)C(N)=Nc2cccc3ccccc23)c1,nuclear beta-catenin stimulation,[1]; at 10 µM,-1.6% (inactive)
same,nuclear beta-catenin stimulation,"[1]; stimulation, at 2 µM",-1.7%
same,insulin secretion stimulation,[2],60.2% (active)
same,GLP1 secretion stimulation,[5],1.6% (inactive)
same,fold change,[12]; [15],1.03 (inactive)
same,fold change,[12]; [16],1.33
same,cell count,[12]; [17],7210
same,cell count,[12]; [18],6970
C=CC(C)(O)CCC=C(C)CCC=C(C)C (centres undefined),nuclear beta-catenin stimulation,[1]; at 10 µM,2.7% (inactive)
same,nuclear beta-catenin stimulation,"[1]; stimulation, at 2 µM",-0.9%
same,insulin secretion stimulation,[2],-0.2% (inactive)
same,GLP1 secretion stimulation,[5],9.7% (inactive)
CCOC(=O)c1ccccc1O,nuclear beta-catenin stimulation,[1]; at 10 µM,1.4% (inactive)
same,nuclear beta-catenin stimulation,"[1]; stimulation, at 2 µM",8.4%
same,viability decrease,[3],4.2% (inactive)
same,tube area decrease,[4],-12.2% (inactive)
same,inhibition of viability,[6],3.3% (inactive)
same,viability decrease (inhibition),[7],-4.5% (inactive)
same,viability decrease (inhibition),[8],-2.7% (inactive)
COc1ccc(/C=N/NC(=O)c2ccncc2)cc1OC,nuclear beta-catenin stimulation,[1]; at 10 µM,3.6% (inactive)
same,nuclear beta-catenin stimulation,"[1]; stimulation, at 2 µM",8%
same,viability decrease,[3],2.5% (inactive)
same,tube area decrease,[4],12.2% (inactive)
same,inhibition of viability,[6],11.9% (inactive)
same,viability decrease (inhibition),[7],-1% (inactive)
same,viability decrease (inhibition),[8],-0.1% (inactive)
COc1ccc2c(c1)c1c3n2CCN(C)C3=NCC1,nuclear beta-catenin stimulation,[1]; at 10 µM,1.3% (inactive)
same,nuclear beta-catenin stimulation,"[1]; stimulation, at 2 µM",0.5%
same,insulin secretion stimulation,[2],1.05% (inactive)
same,GLP1 secretion stimulation,[5],6.4% (inactive)
CCCCC(CC)COC(=O)CC(C(=O)OCC(CC)CCCC)S(=O)(=O)O (centres undefined),nuclear beta-catenin stimulation,[1]; at 10 µM,2.7% (inactive)
same,nuclear beta-catenin stimulation,"[1]; stimulation, at 2 µM",-0.9%
same,insulin secretion stimulation,[2],-1.3% (inactive)
same,GLP1 secretion stimulation,[5],84.6% (active)
same,red/green cell ratio (normalised),[11],0.91 (inactive)
same,normalised cell number,[11]; [13],0.99
same,normalised cell number,[11]; [14],0.9
same,fold change,[12]; [15],0.854 (inactive)
same,fold change,[12]; [16],1.07
same,cell count,[12]; [17],8120
same,cell count,[12]; [18],9510
same,remaining NAD,[9],10 nM (inactive)
CC(CC=O)CCCC(C)(C)O (centres undefined),nuclear beta-catenin stimulation,[1]; at 10 µM,0.5% (inactive)
same,nuclear beta-catenin stimulation,"[1]; stimulation, at 2 µM",-1.3%
same,insulin secretion stimulation,[2],0.85% (inactive)
same,GLP1 secretion stimulation,[5],3.1% (inactive)
Cc1c(O)cc2c(c1C)O[C@](C)(CCC[C@H](C)CCC[C@H](C)CCCC(C)C)CC2,nuclear beta-catenin stimulation,[1]; at 10 µM,0.3% (inactive)
same,nuclear beta-catenin stimulation,"[1]; stimulation, at 2 µM",-0.6%
same,insulin secretion stimulation,[2],0.7% (inactive)
same,GLP1 secretion stimulation,[5],9.2% (inactive)
C/C(=N\O)[C@@H](C)NCC(C)(C)CN[C@H](C)/C(C)=N/O,nuclear beta-catenin stimulation,[1]; at 10 µM,1.5% (inactive)
same,nuclear beta-catenin stimulation,"[1]; stimulation, at 2 µM",-1.3%
same,insulin secretion stimulation,[2],1.9% (inactive)
same,GLP1 secretion stimulation,[5],-8.7% (inactive)
